Measured values: PubChem BioAssay AID720596 (The Scripps Research Institute Molecular Screening Center, 2013)
The campaign covered roughly 370,000 compounds. About 1,600 (0.43%) were called active. The sample as a whole holds a higher share of actives than the screen did. A number with no mark means an inactive call. No stated cut-off is given here; in the data, active means inhibition above about 24%; inactive means the rest.

Target: Major prion protein (Homo sapiens) (UniProt P04156)
Assay: reduces human prion protein on the cell surface, primary screen, cell-based, TR-FRET (AID 720596); further: 0% = median of the test wells and 100% = reference compound wells
Conditions: cell surface PrPC, TR-FRET read-out; at 13.8 µM; active compounds read high

Going from `Cc1ccc(C)c(NC(=O)C2CC(=O)N(C(C)C)C2)c1` (stereo not drawn) to `COc1ccc(S(=O)(=O)N2CCOCC2)cc1NC(=O)CSc1cc(C)ccc1C`, the inhibition falls from 1.81% to -4.51%.

First: CC(C)(C)NC(=O)COc1ccc(CNc2ccc3[nH]c(=O)[nH]c3c2)cc1
Second: CCN(c1ccccc1)S(=O)(=O)c1ccc2[nH]c(=O)[nH]c2c1
The inhibition of the first is higher: -1.03% for the first, -6.81% for the second.

Going from `COc1ccccc1NC(=O)COC(=O)CNC(=O)C1CCCCC1` to `COc1ccc(NC(=O)CN(C)C(=O)CNC(=O)C2CCCCC2)cc1`, the inhibition rises from -3.12% to 7.94%.

First: Cc1ccc(NC(=O)N2c3ccccc3SC2c2ccco2)c(C)c1 (stereo not drawn)
Second: Cc1ccc(OC(=O)c2c(C)nn(-c3ccccc3)c2C)cc1
The inhibition of the first is lower: 2.15% for the first, 4.97% for the second.

Going from `COc1ccc(C(=O)N2CCCCC2c2cc(C(=O)Nc3ccccc3)no2)cc1` (stereo not drawn) to `O=C(Nc1ccc(N2CCN(C(=O)c3ccccc3)CC2)c(Cl)c1)c1ncn[nH]1`, the inhibition rises from 6.89% to 11.2%.

Compared with `CN1CCn2cnc(C(=O)NCC(=O)OC(C)(C)C)c2C1=O`, `CC(C)CCN1CCC(C)(NC(=O)c2ccccc2)C1=O` (stereo not drawn) is lower in inhibition: -0.34% for the first, -6.7% for the second.

Going from `COCC1CCN(C(=O)C2CCC(=O)N(Cc3cccc(C(F)(F)F)c3)C2)CC1` (stereo not drawn) to `O=C(CCN1CCCO1)N1CCCC(N2CCN(c3cccc(C(F)(F)F)c3)CC2)C1` (stereo not drawn), the inhibition falls from 9.85% to 1.86%.

First: COc1ccccc1CNC(=O)c1cc(-c2cc(F)ccc2OC)n[nH]1
Second: COc1cc(F)ccc1-c1cc(C(=O)NCC2CCCCC2)[nH]n1
The inhibition of the first is lower: -1.69% for the first, 9.68% for the second.

Going from `CC1(C)CC(=O)C2=C(C1)NCN(CCCN1CCOCC1)C2` to `C=CCn1c(O)c(/C=N/N2CCOCC2)c(=O)[nH]c1=S`, the inhibition falls from -0.29% to -4.21%.

Compared with `Cn1cccc1C1(C(F)(F)F)NCCNC1=O` (stereo not drawn), `COC(=O)c1sccc1NC(=O)CC1C(=O)NCCN1C(=O)Nc1ccc(F)cc1F` (stereo not drawn) is higher in inhibition: -0.11% for the first, 4.59% for the second.

Going from `O=C(O)c1ccc(F)c(S(=O)(=O)Nc2ccccc2)c1` to `Cc1cc(C(C)(C)C)cc(S(=O)(=O)Nc2ccc(C(=O)O)cc2)c1C`, the inhibition rises from -4.14% to 0.8%.

Going from `CCC(C)N(C(=O)COC(=O)c1nc(Cl)ccc1Cl)C1CCS(=O)(=O)C1` (stereo not drawn) to `Cc1sc2ncnc(SCC(=O)NC3CCS(=O)(=O)C3)c2c1C` (stereo not drawn), the inhibition rises from 5.66% to 9.26%.

Going from `Cc1cc2oc3ccc(NCCC4CCCN4C)cc3c(=O)c2cc1C` (stereo not drawn) to `Cc1c(C(=O)NCCN(C)C)oc2ccc(S(=O)(=O)N3CCCC3)cc12`, the inhibition rises from -13.5% to 1.49%.

Going from `N#Cc1c(-c2ccc(Cl)cc2)c2c([nH]c1=S)CCCC2` to `O=C1CCCC2=C1C(c1cccs1)CC(=O)N2c1ccc(F)cc1` (stereo not drawn), the inhibition rises from -2.9% to 0.75%.

Going from `CC1CC(=O)Nc2ccccc2N1C(=O)COc1ccc2cc(Br)ccc2c1` (stereo not drawn) to `CCC(=O)N1c2ccccc2NC2=C(C(=O)CCC2)C1c1ccco1` (stereo not drawn), the inhibition falls from -0.09% to -1.24%.

Compared with `Cc1ccc(S(=O)(=O)N(C)C)cc1NC(=O)c1ccc(-n2cncn2)c([N+](=O)[O-])c1`, `Cc1ccc(CC(=O)Nc2ccc(S(=O)(=O)N3CCOCC3)cc2)cc1C` is higher in inhibition: -32.8% for the first, 10.2% for the second.

First: O=C(N/N=C/c1c(O)n(C2CC2)c(=S)[nH]c1=O)c1ccccc1Cl
Second: O=C(N/N=C/c1c(O)n(C2CC2)c(=S)[nH]c1=O)c1ccccc1
The inhibition of the first is higher: 6.86% for the first, -3.29% for the second.

First: COc1ccc2ccccc2c1CNc1nnnn1C
Second: CSc1nnc(CNC(=O)c2ccccc2)n1-c1ccc(F)cc1
The inhibition of the first is lower: -6.2% for the first, 0.49% for the second.

First: CC1=C(C(=O)Nc2cccc(C(=O)NCC(C)c3ccccc3)c2)SCCO1 (stereo not drawn)
Second: O=C(CCCOc1ccccc1)Nc1cccc(C(=O)O)c1
The inhibition of the first is higher: 12.5% for the first, 2.69% for the second.

Compared with `CC(c1cccnc1)N(CCN(C)C)C(=O)Nc1ccc(Cl)c(Cl)c1` (stereo not drawn), `O=C(CCS(=O)(=O)c1ccccc1)Nc1ccc(Cl)c(Cl)c1` is higher in inhibition: 2.3% for the first, 4.48% for the second.

Compared with `CC(C)c1ccc(NC(=O)[C@@H](NC(=O)N2CC(=O)Nc3ccccc32)C(C)C)cc1`, `CC1(c2ccccc2)NC(=O)N(CC(=O)N2CC(=O)Nc3ccccc32)C1=O` (stereo not drawn) is lower in inhibition: 3.7% for the first, 1.68% for the second.

First: COC(=O)c1c(-c2cccs2)csc1NC(=O)CSc1ncnc2sc(C)c(C)c12
Second: CC(=O)c1c(C)[nH]c(C(=O)OCC(=O)Nc2c(C)n(C)n(-c3ccccc3)c2=O)c1C
The inhibition of the first is lower: -2.84% for the first, 6.5% for the second.

Going from `CC/C(=N\O)C(C)(C)/[N+]([O-])=C/c1ccc(Br)cc1` to `CC1(C)CC(=O)C(C=NCc2cccnc2)=C(O)C1`, the inhibition falls from 10.7% to 6.76%.

Compared with `COc1ccc2c(c1)[C@@]13CCCCC1[C@@H](C2)NCC3` (stereo partly drawn), `COc1ccc(/C=C/CN2CCCC(C(=O)c3cc(F)ccc3F)C2)cc1` (stereo not drawn) is higher in inhibition: 1.48% for the first, 3.26% for the second.

First: Cc1cc2cc(CNC(=O)c3cccs3)ccc2[nH]1
Second: Cc1ccc(Cn2cc(C(=O)NN)c(=O)c3ccc(F)cc32)cc1
The inhibition of the first is higher: 7.85% for the first, -1.23% for the second.

Going from `Cc1nc(NC(=O)CCC(=O)O)sc1C(=O)N(C)C` to `Cc1nnc(NC(=O)CCC(=O)N2CCC(C)CC2)s1`, the inhibition falls from 0.26% to -8.95%.

First: Nc1nc2c(Br)ccc(Br)c2cc1C(=O)NCCc1ccccc1
Second: CCC(C)[C@@H](C(=O)OC)N(CCc1cn(Cc2ccccc2)nn1)S(=O)(=O)c1ccccc1Br (stereo partly drawn)
The inhibition of the first is higher: 6.33% for the first, 2.07% for the second.

Going from `CCN(Cc1ccccc1)C(=O)CN1C(=S)NC(C)(C)CC1C` (stereo not drawn) to `CN(C(=O)COC(=O)CCCc1c[nH]c2ccccc12)c1c(N)n(Cc2ccccc2)c(=O)[nH]c1=O`, the inhibition rises from 6.01% to 7.89%.

First: Cc1ccccc1N1CCN(C(=O)c2cccnc2)CC1
Second: CC(=O)Nc1ccc(S(=O)(=O)N2CCC(NC(=O)c3ccccc3)CC2)cc1
The inhibition of the first is higher: -4.83% for the first, -5.81% for the second.

First: COc1ccc2c(c1)c(=O)c(C(=O)c1ccc(Cl)cc1)cn2CC(=O)Nc1ccc(F)cc1
Second: COc1ccc(Cn2cccc(NC(=O)Nc3ccc(C#N)cc3)c2=O)cc1
The inhibition of the first is lower: 0.3% for the first, 4.26% for the second.

Going from `CCCCc1nc2cc(C(=O)NCCc3cnn(C)c3)ccc2o1` to `O=C(Nc1nnc([C@H]2C[C@H](O)[C@@H](CO)O2)s1)c1cccc(Cl)c1`, the inhibition rises from -7.17% to -5.24%.

Compared with `CC(C)N(Cc1nc(-c2ccc3c(c2)OCO3)no1)CC1CCC(=O)N1` (stereo not drawn), `Cc1nnc(NC(=O)CSc2nc(C3CCCCC3)nc3ccccc23)s1` is lower in inhibition: 7.11% for the first, 2.15% for the second.

First: COc1ccc(-c2c(C)cc3oc(=O)cc(-c4ccccc4)c3c2C)cc1C=O
Second: COc1cccc(NC(=S)C(C#N)=C2N(C)c3ccccc3N2C)c1
The inhibition of the first is higher: 4.67% for the first, -1.55% for the second.

Going from `CCOc1ccc(Oc2c(Cl)cnn(-c3ccc(C)cc3)c2=O)cc1` to `O=C(Nc1cccn(Cc2c(Cl)cccc2Cl)c1=O)c1ccc(Cl)cc1`, the inhibition rises from -10.9% to 2.47%.

First: CN(Cc1c(F)cccc1Cl)S(=O)(=O)c1cccs1
Second: Cc1oc(-c2ccccc2Cl)[n+]([O-])c1C
The inhibition of the first is lower: -6.92% for the first, -0.12% for the second.

Going from `COc1cc2c(cc1OC)C(=O)NCC(C)(C)O2` to `COc1ccc(S(=O)(=O)N2CCOCC2)cc1NC(=O)CSc1nnc(NC2CC2)s1`, the inhibition rises from 6.88% to 7.4%.

Going from `COC(=O)C(c1ccccc1)N1CCCCCC1` (stereo not drawn) to `CN(C(=O)CSc1nc(C2CC2)nc2ccccc12)c1nc(-c2ccccc2)cs1`, the inhibition rises from -4.88% to -2.06%.

Compared with `O=C(Nc1ccc(F)cc1)Nc1nnc([C@H]2C[C@H](O)[C@@H](CO)O2)s1`, `Cc1c(Br)c([N+](=O)[O-])nn1C(C)C(=O)Nc1nccs1` (stereo not drawn) is lower in inhibition: 1.64% for the first, -4.47% for the second.

For `COc1ccc(NC(=O)COC(=O)CNC(=O)C2CCCCC2)cc1`, the inhibition was 31.5% (active).
With `COc1ccc(OC)c(NC(=O)c2cc(-c3cc(F)ccc3OCC3CCCO3)n[nH]2)c1` (stereo not drawn) the inhibition was 84.9% (active).
With `Cc1ccc(C(=O)Nc2ccccc2-c2ccccc2)cc1S(=O)(=O)Nc1ccccc1` the inhibition was 25.5% (active).
With `COc1cccc2sc3cc(NCC[C@@H]4CCCN4C)ccc3c(=O)c12` the inhibition was 44.1% (active).
In the case of `O=C(Nc1ccccc1Cl)/C(Cl)=C(\Cl)S(=O)c1ccccc1` (stereo not drawn), the inhibition is reported as 93.7% (active).
In the case of `Cc1[nH]n(-c2ccccc2)c(=O)c1/C=N/NC(=O)c1ccoc1C`, the inhibition is reported as 43.4% (active).
For `Cn1c(=S)sc2ccc3ccccc3c21`, the inhibition was 51.9% (active).
`O=C(CC(O)(C(F)(F)F)C(F)(F)F)Nc1ccc(Cl)c(Cl)c1` was tested, and the inhibition was 64.7% (active).
In the case of `Cc1sc2ncnc(SCC(=O)Nc3ccc(CN4CCCC4)cc3)c2c1C`, the inhibition is reported as 33.7% (active).
With `O=C1CCCC2=C1C(c1cccs1)n1nc(SCc3ccccc3)nc1N2` (stereo not drawn) the inhibition was 50.8% (active).
For `Cc1cc2cc(CNC(=O)c3ccc(S(=O)(=O)N4CCOCC4)cc3)ccc2[nH]1`, the inhibition was 27.4% (active).
For `CN(C)CCNC(=O)c1ccc(Cl)c2cc3ccccc3nc12`, the inhibition was 34.5% (active).
For `O=C(Nc1ccc(N2CCN(C(=O)c3ccccc3)CC2)c(Cl)c1)c1cccnc1`, the inhibition was 26.1% (active).
In the case of `O=C(c1ccc(F)cc1)c1cn(Cc2ccc(F)cc2)c2cc3c(cc2c1=O)OCCO3`, the inhibition is reported as 34.4% (active).
For `N#Cc1c(N)nc2c3c(sc(=N)c2c1N)NC(=O)CC3c1ccccc1Cl` (stereo not drawn), the inhibition was 31.5% (active).
In the case of `Cc1ccc(Oc2cnn(-c3ccccc3)c(=O)c2Br)cc1`, the inhibition is reported as 32.8% (active).
In the case of `CC(=O)Nc1cccc(OCC(=O)/C=C2\N(C)c3ccccc3C2(C)C)c1`, the inhibition is reported as 29.7% (active).
`O=C(Nc1cccn(Cc2ccccc2Cl)c1=O)NC1CCCCC1` was tested, and the inhibition was 24.9% (active).
`CC1(C)CC(N2CCN(C(c3ccccc3)c3ccccc3)CC2)=CC(=[N+]2CCCCC2)C1` was tested, and the inhibition was 24.4% (active).
`Cc1ccc(CNC(=O)Nc2nnc([C@H]3C[C@H](O)[C@@H](CO)O3)s2)cc1` was tested, and the inhibition was 25.8% (active).
With `COC(=O)CSc1nc(C2CC2)nc2ccccc12` the inhibition was 34% (active).
In the case of `COc1ccc(S(=O)(=O)N2CCOCC2)cc1NC(=O)CSc1ncnc2ccccc12`, the inhibition is reported as 47.3% (active).
